# Inconclusive results are not listed. Where a call stands in place of a potency, no number is given. A number with no mark means an inactive call. Active and inactive are the calls of the source. The call rests on the fitted dose curve; in most records, active means well fitted activation curve with a large enough effect in the signal ratio in the repeat runs (not every such curve was filed as active); inconclusive means weak or mixed curves, or effect the other way; inactive means flat fitted curve, though single readings scatter; the % refers to the signal ratio.
# Biological target: Estrogen receptor beta (Homo sapiens) (UniProt Q92731)
# Sequence (Q92731 whole entry, looked up): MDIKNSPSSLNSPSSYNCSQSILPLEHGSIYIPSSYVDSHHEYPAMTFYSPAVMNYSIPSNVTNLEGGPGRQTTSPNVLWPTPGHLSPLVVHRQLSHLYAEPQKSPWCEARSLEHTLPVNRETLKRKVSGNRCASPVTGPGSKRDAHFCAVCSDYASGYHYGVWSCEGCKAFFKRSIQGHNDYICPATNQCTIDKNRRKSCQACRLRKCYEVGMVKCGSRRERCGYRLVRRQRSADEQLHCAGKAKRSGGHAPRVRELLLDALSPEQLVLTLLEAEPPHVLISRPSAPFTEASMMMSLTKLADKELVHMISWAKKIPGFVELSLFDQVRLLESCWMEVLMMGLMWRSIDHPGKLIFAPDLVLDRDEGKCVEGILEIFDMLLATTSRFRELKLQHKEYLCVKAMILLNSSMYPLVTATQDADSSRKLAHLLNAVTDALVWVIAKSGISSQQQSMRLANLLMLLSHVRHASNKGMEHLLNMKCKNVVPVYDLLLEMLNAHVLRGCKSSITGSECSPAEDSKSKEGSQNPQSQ
# Test: qHTS assay to identify small molecule agonists of the estrogen receptor beta (ER-beta) signaling pathway (AID 1259377)
# Settings: ER-beta-UAS-bla HEK293T, beta-lactamase FRET ratio, 16 h; series mostly up to 92.4 µM
# Description: U.S. Tox21 Program National Center for Advancing Translational Sciences [NCATS] NIH Chemical Genomics Center [NCGC] U.S. Environmental Protection Agency [EPA] National Institutes of Environmental Health Sciences [NIEHS] National Toxicology Program [NTP] U.S. Food and Drug Administration [FDA] Tox21 Assay Overview: Estrogen receptor (ER), a nuclear hormone receptor, plays an important role in development, metabolic homeostasis and reproduction. Two subtypes of ER, ER-alpha and ER-beta, have similar expression patterns with some uniqueness in both types. Endocrine disrupting chemicals (EDCs) and their interactions with steroid hormone receptors like ER causes disruption of normal endocrine function. To identify the compounds that activate ER signaling, an ER beta-UAS-bla GripTite cell line (Life technologies, Madison, WI, USA) containing a beta-lactamase reporter gene under the control of an Upstream Activator Sequence (UAS) was used to screen Tox21 10K compound library.
# Tox21 Assay Protocol Summary: ER-beta-UAS-bla HEK293T cells were dispensed at 2,000 cells/5 uL of assay medium containing 2% charcoal stripped FBS per well into black wall/clear-bottom 1536-well plates using a Multidrop Combi (ThermoFisher Scientific, Waltham, MA) dispenser. After the assay plates were incubated at a 37C and 5% CO2 for 6 hr, 23 nL of compounds dissolved in DMSO, positive controls or DMSO only was transferred to the assay plate by a Pintool station (Kalypsys, San Diego, CA). The plates were incubated at 37C and 5% CO2 for 16 hr. Then 1 uL of LiveBLAzerTM B/G FRET substrate was added using a BioRAPTR FRD (Flying Reagent Dispenser, Aurora Discovery, San Diego, CA). After the plates were incubated at room temperature for 2 hours, fluorescence intensity was measured by an Envision plate reader (PerkinElmer, Shelton, CT).
SMILES,Potency,activation
CC(=O)CCC1=C(C)CCCC1(C)C,inactive,
CN1CCOC(c2ccccc2)c2ccccc2C1 (stereo not given),inactive,
CC(C)C1OCCN1CCOC(=O)NCCCCCCNC(=O)OCCN1CCOC1C(C)C (stereo not given),inactive,
CC1(C)O[C@H]2CC(=O)OC[C@]23[C@H]2CC[C@@]4(C)[C@H](c5ccoc5)OC(=O)[C@H]5O[C@]54[C@]2(C)C(=O)C[C@@H]13,inactive,
CC(C)Nc1ccccc1,inactive,
COS(=O)(=O)O,inactive,
CC1=C(C(=O)O)N2C(=O)[C@@H](NC(=O)[C@H](N)C3=CCC=CC3)[C@H]2SC1,inactive,
CC(C)[C@H]1CC[C@H](C)C[C@@H]1O,inactive,
CC(=O)CCc1ccc(OC(C)=O)cc1,inactive,
CC1(C)Oc2ccc(C#N)cc2[C@@H](N2CCCC2=O)[C@@H]1O,inactive,
CC(=O)O[C@H]1C[C@@H]2CC[C@@]1(C)C2(C)C,inactive,
CC1OCCC1=O (stereo not given),inactive,
CN(C)CCN(C)CCO,inactive,
Cc1ccccc1C(N)=O,inactive,
CC(C)(C)NC[C@H](O)COc1cccc2c1CCCC2=O,inactive,
C=CCN1C[C@H](C(=O)N(CCCN(C)C)C(=O)NCC)C[C@@H]2c3cccc4[nH]cc(c34)C[C@H]21,inactive,
Cc1ccc(C(=O)O)cc1[N+](=O)[O-],inactive,
COC(=O)/C=C\C(=O)O,inactive,
O=NN(CCCl)C(=O)NC1CCCCC1,inactive,
[O-][n+]1cccc(/C(Cl)=N/OC[C@@H](O)CN2CCCCC2)c1,inactive,

SMILES,Potency,activation
CN(C)CC/C=C1/c2ccccc2COc2ccc(CC(=O)O)cc21,inactive,
CC(S)C(C)S (stereo not given),inactive,
N#Cc1cscn1,inactive,
COc1cc(OC)nc(O[C@H](C(=O)O)C(OC)(c2ccccc2)c2ccccc2)n1,inactive,
CCCc1ccc(O)cc1,inactive,
CC(Oc1cc(Cl)ccc1Cl)C(=O)O (stereo not given),inactive,
c1ccc(-c2nn[nH]n2)cc1,inactive,
N[C@@H](Cc1ccc(O)cc1)C(=O)O,,4.88% [at 8.39 µM]
O=C1CCC(=O)N1Cl,inactive,
CCOc1cccc(N)c1,inactive,
Cc1cc(-c2ccccc2)nnc1NCCN1CCOCC1,inactive,
CC/C=C\CCOC(=O)c1ccccc1O,inactive,
C/C(=C1\CCOC(=O)S1)N(C=O)Cc1cnc(C)nc1N,inactive,
COc1nc(N)nc2nc[nH]c12,inactive,
O=C(O)CCCCCC(=O)O,inactive,
O=C1CCCCO1,inactive,
CC(=O)OCC(=O)Nc1cc(C#N)cc(NC(=O)COC(C)=O)c1Cl,inactive,
CC(=O)c1cc(C)oc1C,inactive,
C=CCCCCCCCCC(=O)OCCCC,inactive,
CCCC(=O)Nc1ccc(OCC(O)CNC(C)C)c(C(C)=O)c1 (stereo not given),inactive,
